Results filed as inconclusive are left out. Unmarked numbers belong to inactive results. Activity calls are given as the source filed them. The call rests on the fitted dose curve; in most records, active means well fitted inhibition curve with a large enough effect; inconclusive means small, poorly fitted or top-dose-only effect; inactive means flat fitted curve, though single readings scatter. Residues, ends and D or L forms follow the SMILES beside them. *: point of attachment. Cbz = O=C(OCc1ccccc1)*

Chain of Lysine-specific demethylase 5B (Homo sapiens) (Q9UGL1 whole entry, looked up): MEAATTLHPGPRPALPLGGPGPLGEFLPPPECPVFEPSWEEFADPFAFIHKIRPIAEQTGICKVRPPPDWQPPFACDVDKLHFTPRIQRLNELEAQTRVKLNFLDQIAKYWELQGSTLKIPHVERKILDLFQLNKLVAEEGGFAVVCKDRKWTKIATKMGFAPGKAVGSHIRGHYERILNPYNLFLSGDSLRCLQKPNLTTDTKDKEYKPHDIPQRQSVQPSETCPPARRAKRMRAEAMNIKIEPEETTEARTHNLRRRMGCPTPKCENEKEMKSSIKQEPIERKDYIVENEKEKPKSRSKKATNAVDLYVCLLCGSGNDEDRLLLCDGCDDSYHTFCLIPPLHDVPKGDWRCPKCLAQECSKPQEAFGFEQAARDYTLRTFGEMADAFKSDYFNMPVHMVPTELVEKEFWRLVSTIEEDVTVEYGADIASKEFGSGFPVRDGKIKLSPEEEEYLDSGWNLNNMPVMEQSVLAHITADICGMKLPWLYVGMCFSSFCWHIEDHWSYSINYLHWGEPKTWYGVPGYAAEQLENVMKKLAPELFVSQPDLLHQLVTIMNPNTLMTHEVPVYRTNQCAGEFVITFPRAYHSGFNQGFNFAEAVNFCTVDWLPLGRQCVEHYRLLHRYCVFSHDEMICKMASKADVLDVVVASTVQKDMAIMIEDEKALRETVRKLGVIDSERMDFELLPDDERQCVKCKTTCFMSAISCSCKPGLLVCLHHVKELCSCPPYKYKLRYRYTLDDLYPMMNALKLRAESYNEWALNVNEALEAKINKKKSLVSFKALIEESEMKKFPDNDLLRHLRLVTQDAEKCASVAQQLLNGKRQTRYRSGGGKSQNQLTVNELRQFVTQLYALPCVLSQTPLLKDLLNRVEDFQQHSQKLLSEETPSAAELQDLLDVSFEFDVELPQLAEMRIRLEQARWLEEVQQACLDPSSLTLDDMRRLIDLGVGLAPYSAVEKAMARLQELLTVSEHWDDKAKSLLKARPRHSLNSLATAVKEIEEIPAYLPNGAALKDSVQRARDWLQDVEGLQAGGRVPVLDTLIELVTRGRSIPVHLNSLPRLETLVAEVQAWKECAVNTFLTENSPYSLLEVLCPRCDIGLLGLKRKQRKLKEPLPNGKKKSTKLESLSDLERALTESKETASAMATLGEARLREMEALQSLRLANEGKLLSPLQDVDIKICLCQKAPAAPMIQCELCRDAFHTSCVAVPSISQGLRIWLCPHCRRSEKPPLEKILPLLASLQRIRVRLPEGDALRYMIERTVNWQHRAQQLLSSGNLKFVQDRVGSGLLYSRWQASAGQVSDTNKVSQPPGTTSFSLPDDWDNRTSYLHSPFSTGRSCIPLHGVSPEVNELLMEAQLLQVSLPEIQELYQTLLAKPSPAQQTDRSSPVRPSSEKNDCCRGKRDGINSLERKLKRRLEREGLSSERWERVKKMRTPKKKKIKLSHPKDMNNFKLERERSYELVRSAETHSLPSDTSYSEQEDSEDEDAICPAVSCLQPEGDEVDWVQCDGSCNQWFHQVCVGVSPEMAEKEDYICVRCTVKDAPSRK

The assay addresses Lysine-specific demethylase 5B (Homo sapiens) (UniProt Q9UGL1). Kind of assay: Optimization screen for KDM5B Histone Demethylases FDH coupled qHTS against the LOPAC library (AID 1347166). Further: 0% is about no effect. As to conditions: KDM5B demethylation, FDH-coupled NADH fluorescence (FDH is formaldehyde dehydrogenase); at 57.5 µM (top of the series). The gist of the method:
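KDM5BDeltaAP (200nM final) preincubated 10 min with compound, then 12.5uM H3K4Me3, 25uM a-ketoglutarate, ascorbate, Fe(II), NAD+ and FDH added; 50mM HEPES pH 7.5, 0.01% Tween-20. NADH fluorescence (340/450 nm) change over 30 min, room temperature.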
On the technique in general: Quantitative high-throughput screening tests each substance at several concentrations.
Consider `OC1(c2ccc(Cl)cc2)CCN(Cc2c[nH]c3ccccc23)CC1`, for which the activity, negative = inhibition was -0.728%.
As for `Cn1cc(C(=O)OCC2CCN(CCNS(C)(=O)=O)CC2)c2ccccc21`, the figure is -6.85%; as for `NCCS(=O)O`, -4.01%.
As for `C=C1C(=O)O[C@@H]2[C@H]3O[C@]3(C)CCC=C(C)CC[C@@H]12`, the figure is -8.83%; as for `O=C(O)C1=CCCNC1`, -1.96%.
As for `CC(N)(C(=O)O)c1ccc(C(=O)O)cc1` (configuration not stated), the figure is -6.58%; as for `CCCCCCCCCCC(C)(C)C(=O)Nc1c(OC)cc(OC)cc1OC`, -22.8%.
For `N#Cc1cc2nc(O)c(O)nc2cc1[N+](=O)[O-]`, the activity, negative = inhibition is -14.6%.
As for `N[C@@H](CS(=O)O)C(=O)O`, the figure is -4.61%; as for `CC(C)NC[C@H](O)COc1cccc2ccccc12`, -12%; as for `CNCCNS(=O)(=O)c1cccc2cnccc12`, -11.7%.
As to `COc1cc(CC(=O)O)ccc1O`, the activity, negative = inhibition was -5.93%.
As for `COc1ccc(CCN(C)CCc2ccc(OC)c(OC)c2)cc1OC`, the figure is 3.09%; as for `COc1ccc(NC(=O)c2ccc(-c3ccc(-c4noc(C)n4)cc3C)cc2)cc1N1CCN(C)CC1`, -1.51%; as for `Cc1nc2c(OCc3ccccc3)cccn2c1CC#N`, 0.134%.
For the compound `CC(=O)N[C@@H](Cc1c[nH]c2ccccc12)C(=O)OCc1cc(C(F)(F)F)cc(C(F)(F)F)c1`, the activity, negative = inhibition is -9.61%.
As for `N[C@H](C(=O)O)c1cc(O)cc(O)c1`, the figure is -24%; as for `O=C(O)c1cccnc1C(=O)O`, 6.25%.
As for `O=C(O)c1ccccc1Nc1ccccc1`, the activity, negative = inhibition is -9.73%.
As for `CCCCOc1cc(CC2CNC(=O)N2)ccc1OC` (configuration not stated), the figure is -3.5%; as for `N[C@H](C(=O)O)[C@H]1C[C@@H]1C(=O)O`, -7.37%; as for `N=C(N)SCCc1cnc[nH]1`, -14.3%.
For the compound `CCCn1c(=O)c(C)cn2nc(N)nc12`, the activity, negative = inhibition was -3980% (active).
Consider `CCCCCCCCCCC/C=C\C(C)(C)/C=C\CCCC(=O)O`, for which the activity, negative = inhibition was -18.4%.
As for `NCCCCN=C(N)N`, the figure is -1.42%; as for `CSC(=N)N`, -3.96%; as for `Nc1ccc(CCNc2ncnc3c2ncn3C2OC(CO)C(O)C2O)cc1` (configuration not stated), -7.72%.
As for `C[C@@]1(C2CCCC2)Cc2cc(OCC(=O)O)c(Cl)c(Cl)c2C1=O`, the figure is -5.03%; as for `O=C(O)C1=CCCN(CCON=C(c2ccccc2)c2ccccc2)C1`, 1.04%; as for `O=[N+]([O-])c1cccc2cn[nH]c12`, -3.93%.
As for `CCCn1c(=O)c2c(ncn2C)n(CCC)c1=O`, the figure is -2.62%.
Take `CCCn1c(=O)c2[nH]c(C3CCCC3)nc2n(CCC)c1=O`: the activity, negative = inhibition is -5.16%.
As for `CCN(CC)CCOC(=O)c1cc(Cl)c(N)cc1OC`, the figure is -9.27%; as for `CC(C)NCC(O)COc1ccc(CC(N)=O)cc1` (configuration not stated), -1.35%; as for `CC1CCN(CC[C@H]2CCCN2S(=O)(=O)c2cccc(O)c2)CC1`, 1.65%.
For the compound `CC(C)[C@H](NC(=O)OCc1ccccc1)C(=O)N[C@H](C=O)Cc1ccccc1` (Cbz-Val-Phe-aldehyde), the activity, negative = inhibition is 6.73%.
As for `CCN(CC)CCCCCCCCOC(=O)c1cc(OC)c(OC)c(OC)c1`, the figure is -10.5%.

The record behind these values is PubChem BioAssay (NCATS).
